Shown are actives, neighbours in structure and some others; about 2.3% of the full set was active somewhere.
CHO-K1 Ca antag: counter-screen for M1 antagonists: effect in parental CHO-K1 cells | ATP-induced calcium, Fluo-8 fluorescence | inhibition, % at 3 µM | hit rate 0.6% among 360,000;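 active means inhibition above a per-plate cutoff, the plate's mean sample inhibition plus 3 SD, cut at about 24% in these data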;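 further: 0% = DMSO plus EC80 ATP and 100% = DMSO alone without ATP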
CHRM1 antagonist: antagonists of human M1 muscarinic receptor; CHO-K1 hM1, Fluo-8 calcium fluorescence, ACh EC80 antagonist; inhibition, % at 3 µM; AID 588852; P11229; hit rate 1.3% among 360,000;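 active means percent inhibition above its own plate's cutoff, namely the mean of that plate's compound wells plus 3 SD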;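 further: peak over basal fluorescence ratio during 140 s after agonist addition; 0% = ACh EC80 plus DMSO and 100% = DMSO alone without agonist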
Target sequence (P11229 whole entry, looked up): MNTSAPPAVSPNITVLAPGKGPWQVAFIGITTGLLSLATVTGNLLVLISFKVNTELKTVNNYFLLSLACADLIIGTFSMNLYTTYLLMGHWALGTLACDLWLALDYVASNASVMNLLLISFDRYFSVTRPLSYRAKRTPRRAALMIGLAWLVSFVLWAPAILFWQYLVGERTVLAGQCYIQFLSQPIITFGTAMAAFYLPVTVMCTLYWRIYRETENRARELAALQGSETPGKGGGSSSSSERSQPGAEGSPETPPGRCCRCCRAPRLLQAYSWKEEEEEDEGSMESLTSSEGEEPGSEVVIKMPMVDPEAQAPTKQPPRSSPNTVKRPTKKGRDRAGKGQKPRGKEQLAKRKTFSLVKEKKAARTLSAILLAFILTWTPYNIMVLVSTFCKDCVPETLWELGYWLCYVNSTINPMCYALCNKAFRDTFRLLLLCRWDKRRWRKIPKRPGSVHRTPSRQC
M1 PAM parental: nonselective activator or artifact in parental CHO-K1 calcium assay; ATP EC20, Fluo-8 calcium fluorescence; 0% at ATP EC20, 100% at ATP max; hit rate 0.02% among 360,000; activation, % at 3 µM;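 active means activation above the run cutoff, the mean activation of all test compounds plus 3 SD, cut at about 40% in these data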;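 further: peak over basal fluorescence ratio in a 140 s read after ATP addition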
CHRM1 agonist: agonists of human M1 muscarinic receptor | activation, % at 3 µM | P11229 | hit rate 0.33% among 360,000 | CHO-K1 hM1, Fluo-8 calcium fluorescence, agonist mode; 0% DMSO, 100% acetylcholine EC100;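 active means activation above the run's mean compound activation plus 3 SD, cut at about 16% in these data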;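 further: peak over basal fluorescence ratio within a 140 s kinetic read after compound addition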
M1 PAM: positive allosteric modulators of human M1 muscarinic receptor | P11229 | CHO-K1 hM1, Fluo-8 calcium fluorescence, ACh EC20; 0% = ACh EC20, 100% = maximal ACh | activation, % at 3 µM | hit rate 0.088% among 360,000; in the data active means activation above about 19%, passing the limit was not always enough
M1 ag parental: counter-screen for M1 agonists: effect in parental CHO-K1 cells; hit rate 0.48% among 360,000; Fluo-8 calcium fluorescence; scaled to maximal ATP response, vehicle zero; activation, % at 3 µM; AID 602248; in the data active means activation above about 15%;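 further: untransfected CHO-K1 host cells lacking M1 receptor as counterscreen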
Active calls of the source: *.

SMILES | CHO-K1 Ca antag | CHRM1 antagonist | M1 PAM parental | CHRM1 agonist | M1 PAM | M1 ag parental
CC1CC(C)CN(C(=O)COC(=O)c2cc(S(=O)(=O)N3CCOCC3)ccc2F)C1 (centres undefined) | 6.6 | 56.7* | -23.3 | -2.0 | -17.5 | 0.2
COc1cccc(CN2CCNC(=O)C2CC(=O)N(C)C2CCOCC2)c1OC (centres undefined) | 5.6 | 3.7 | -12.2 | -3.1 | -0.2 | 0.2
CS(=O)(=O)N1CCN(c2ccccc2NC(=O)c2ccc3c(c2)OCCO3)CC1 | -5.9 | -4.0 | 6.1 | -4.9 | 2.9 | 18.9*
Cc1ccc(S(=O)(=O)Nc2ccc3c(c2)nc(CCN2CCN(c4ccccn4)CC2)n3C)cc1 | -11.7 | 78.6* | 6.2 | -3.2 | -23.6 | 7.6
O=C(NCC(=O)N1CCN(c2ccccc2)CC1)c1ccc(Cl)cc1 | 0.9 | 68.7* | -7.9 | -1.6 | 3.0 | -0.2
COc1ccc(-c2cnc3c(NC(C)=O)cc(-c4cc(F)ccc4OC)cn23)cc1OC | -6.4 | 0.8 | -2.0 | 17.1* | 21.8 | 2.9
O=[N+]([O-])c1cc(-n2cnnn2)ccc1N1CCC(Cc2ccccc2)CC1 | 24.7* | 8.3 | -3.4 | -0.2 | 2.8 | -0.3
Cc1ccn2c(NCc3ccccc3)c(-c3cccc(SC4CCCCC4)c3)nc2c1 | -20.1 | 10.4 | 7.7 | -7.1 | -10.0 | 0.5
CSc1ccccc1NC(=S)NCc1ccc(Cl)cc1 | -3.1 | 25.9* | 12.5 | -2.5 | -9.6 | 1.7
COc1ccc(NC(=O)CC2(CC(=O)N3CCOCC3)CCCC2)cc1Cl | 16.9 | 56.1* | -18.6 | -7.6 | -16.7 | 0.1
CCCCN(C(=O)c1cc(=O)[nH]c2ccccc12)c1c(N)n(CCCC)c(=O)[nH]c1=O | 1.2 | 2.6 | -19.9 | -1.5 | -0.5 | 0.1
O=C(Nc1ccc(N2CCN(c3ccc(C(F)(F)F)cn3)CC2)nc1)c1cccs1 | 13.4 | -1.0 | -27.3 | -0.5 | -0.4 | -0.3
CC(CCc1ccccc1)NC(=O)c1ccccc1Cl (centres undefined) | -8.4 | -11.0 | 17.4 | -0.6 | 7.7 | 0.8
COc1ccc(C(CC(=O)c2ccccc2)S(=O)(=O)c2ccc(C)cc2)cc1 (centres undefined) | -11.6 | -15.7 | 16.2 | -5.8 | 8.8 | 0.1
Cc1cc(Nc2ccccc2)nn1C(=O)c1ccc(Br)cc1 | 25.1* | 4.5 | -7.7 | -4.0 | -1.2 | -0.1
Cc1ccc(-c2c(C(=O)N/N=C/c3ccc(OC(C)C)cc3)nnn2-c2nonc2N)cc1 | -7.7 | 0.1 | 18.0 | 10.7 | 14.8 | 14.5
O=C(C1CCCN(S(=O)(=O)c2cccs2)C1)N1CCc2ccccc2C1 (centres undefined) | -12.6 | -24.7 | 17.6 | -0.1 | 3.9 | 2.2
Cc1cc(C)nc(NS(=O)(=O)c2ccc(NC(=O)Cc3ccccc3)cc2)n1 | 23.9* | 15.2 | -9.7 | -3.9 | -12.0 | 4.9
Cc1ccc(NC(=O)c2cnc(N3CCN(c4ccccn4)CC3)c3ccccc23)c(Br)c1 | 25.9* | 32.4* | -6.5 | -4.8 | -27.4 | 5.9
O=C(CCN1C(=O)/C(=C/C=C/c2ccccc2)SC1=S)Nc1nccs1 | 25.8* | -4.9 | -5.9 | 2.7 | 9.1 | -0.9
COc1ccc(NC(=O)C2Cc3c(-c4cccc(C(C)=O)c4)ccnc3O2)cc1OC (centres undefined) | 23.9* | 6.3 | -16.5 | 6.3 | -5.1 | 2.4
O=C(c1cccc(N2C(=O)c3ccccc3C2=O)c1)N1CCCCCC1 | -5.8 | 0.7 | 2.0 | -3.2 | 1.7 | 1.0
CCNC(=O)C1(c2ccccc2)CCCC1 | -15.9 | -12.4 | 14.7 | -0.3 | 10.2 | 0.4
Cc1cc(C)c(C(=O)CSc2n[nH]c(-c3ccncc3)n2)c(C)c1 | 7.9 | 7.0 | 1.2 | -3.4 | -6.1 | 18.3*
Nc1[nH]nc2c1NN(c1ccc(Cl)cc1Cl)N2 | 7.1 | 1.4 | -6.2 | 3.7 | 10.7 | -0.5
SMILES | CHO-K1 Ca antag | CHRM1 antagonist | M1 PAM parental | CHRM1 agonist | M1 PAM | M1 ag parental
CCC[C@@H](CN1CCC[C@H]1CN1C(N)=NC[C@@H]1Cc1ccccc1)N1C[C@@H]([C@H](C)CC)N(CCc2ccc(Cl)c(Cl)c2)C1=N | 1.7 | 36.3 | -11.4 | -10.4 | -30.4 | -0.3
O=S(=O)(NCC(c1cccs1)N1CCc2ccccc2C1)c1ccccc1 (centres undefined) | 1.4 | -8.5 | -10.9 | -2.8 | -1.0 | -0.2
Cc1cc2cc(CNC(=O)c3ccc(S(=O)(=O)N(C)C)cc3)ccc2n1C | 21.5 | 30.1* | -11.9 | -11.9 | -26.1 | 1.2
O=C(Nc1ccccc1Cl)N1CCCN(c2nc(-c3ccccc3)ns2)CC1 | 22.8 | 37.7 | -18.4 | 0.0 | -20.7 | 12.6
CC(=O)Oc1ccccc1/C=C/c1ccc2ccccc2[n+]1C | 9.2 | 54.1* | -20.8 | -8.2 | -29.0 | 0.2
CCCCS/C(=C(/C#N)C(N)=O)c1cc2c([nH]1)CCCC2 | 7.2 | 25.0* | 7.8 | -6.2 | -25.4 | -0.3
CCC(CC)C(=O)N1N=C(c2ccc(NS(C)(=O)=O)cc2)CC1c1ccc(C)cc1 (centres undefined) | -4.8 | -23.3 | 4.3 | -2.4 | 10.2 | 0.4
CCN(CC)CCCN(Cc1cc2cc3c(cc2[nH]c1=O)OCO3)C(=S)NCCCOC | 24.3* | -0.4 | -22.1 | -8.5 | 3.5 | -0.2
CCC(=O)N1CCN(c2ccccc2NC(=S)NC(=O)c2ccco2)CC1 | -8.6 | -2.2 | 11.5 | -1.5 | 0.6 | 4.8
CC1CCCCN1CCCNC(=O)CN1C(=O)c2cccnc2Oc2ccccc21 (centres undefined) | -13.1 | -3.5 | 13.6 | -4.4 | 0.0 | 1.6
O=C1C=C(NC(=O)Nc2ccc(Cl)c(Cl)c2)CCC1 | 29.9* | 12.7 | -1.6 | 0.7 | -11.9 | 7.1
O=[N+]([O-])c1ccc(Nc2ccccc2)c2nonc12 | -8.0 | -0.8 | -4.7 | 5.6 | -4.1 | 11.7
Cc1ccc(NC(=O)CSC2=NN3CCCC(=O)N=C3S2)cc1Cl | 2.0 | 7.4 | 12.2 | -3.4 | -6.6 | 16.2*
O=[N+]([O-])c1cccc(P(=O)(O)c2cccc([N+](=O)[O-])c2)c1 | -6.2 | -10.3 | 11.2 | -3.1 | 6.4 | 0.4
COc1ccc(NS(=O)(=O)c2cccc(C(=O)NCC(c3ccc(OC)cc3)N3CCCC3)c2)cc1 (centres undefined) | 9.4 | -4.0 | -1.8 | -5.5 | 2.3 | 5.2
Cc1ccc(-c2nc3ncccc3o2)cc1NC(=O)c1cc2ccccc2o1 | -2.6 | 0.1 | 10.3 | -4.1 | -8.4 | 0.5
Oc1ccc(Cl)cc1CNCc1ccc(Cl)cc1 | -22.8 | -8.3 | 12.2 | 10.8 | 6.0 | 3.7
CC1CCCN(S(=O)(=O)c2ccc(NC(=O)CN3CCN(C)CC3)cc2)C1 (centres undefined) | 7.4 | 21.8* | -1.9 | -6.1 | -18.9 | 0.0
Cc1ccc(C)c(C(C)NC(=S)NCc2ccc(F)cc2)c1 (centres undefined) | -8.7 | 11.2 | 6.6 | 10.2 | -6.6 | 16.6*

Screens as filed in PubChem BioAssay.
